Assay outcomes: PubChem, The Scripps Research Institute Molecular Screening Center
The list is not random: actives were taken first. Their share in the collection is about 1.3%.
Rin1 Abl inh = blocks binding of human Rin1 to Abl; P00519+Q13671; TR-FRET Rin1/Abl binding, biochemical; inhibition, % at 7.35 µM; 0.4% of 360,000 active; AID 588664; in the data active = inhibition above about 5%, passing the limit was not always enough
IDE cell activ = boosts human insulin-degrading enzyme activity in HEK cells | FAbeta-B cleavage, fluorescence polarization; 0% vehicle, 100% cell-free pure enzyme wells | activation, % at 5.96 µM | 0.073% of 340,000 active | AID 493087;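 active = activation above the mean of all tested compounds plus 3 SD, set per screening campaign, cut at about 17% in these data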
IDE cell inh = inhibits human insulin-degrading enzyme in HEK cells; P14735; FAbetaB cleavage, fluorescence polarization; inhibition, % at 5.59 µM; 0.41% of 320,000 active; AID 434962;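 active = percent inhibition above the average of all tested compounds plus 3 SD, set per screening campaign, cut at about 16% in these data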;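 note: IDE supplied by intact live HEK cells; FP after avidin binding of uncleaved biotin substrate so inhibition keeps polarization high; 0% = DMSO wells and 100% = 60 µM reference IDE inhibitor Ii1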
PKA-R2B act = activators of human PKA-R2B complex. activation, % at 11.4 µM. PKA-R2B holoenzyme dissociation, Cy5-IP20 fluorescence polarization; R2B truncated from residue 108, S112A mutant; 0% DMSO only, 100% 113 µM cGMP. P22694+P31323. 0.079% of 340,000 active;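 active = activation above a cutoff set at the mean over all compounds plus 3 SD, cut at about 18% in these data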;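 note: higher means more holoenzyme dissociation and a rise in polarization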
PKA-R1A act = activators of PKA-R1A complex | 0.083% of 340,000 active | activation, % at 11.4 µM | PKA-R1A dissociation, Cy5-IP20 fluorescence polarization; scaled: DMSO 0%, 113 µM cGMP 100% | P00514+P68181 | AID 504707;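 active = percent activation above the mean of all tested compounds plus 3 SD, cut at about 19% in these data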;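 note: higher means more PKAc released from R1A so a rise in polarization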
eLon inh = E. coli protease La inhibition; purified E. coli Lon protease, fluorescence polarization; inhibition, % at 7.94 µM; 0.42% of 360,000 active; AID 602123; in the data active = inhibition above about 13%, passing the limit was not always enough;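 note: 0% = enzyme with probe and DMSO and 100% = no enzyme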
Target sequence (P0A9M0 whole entry, looked up): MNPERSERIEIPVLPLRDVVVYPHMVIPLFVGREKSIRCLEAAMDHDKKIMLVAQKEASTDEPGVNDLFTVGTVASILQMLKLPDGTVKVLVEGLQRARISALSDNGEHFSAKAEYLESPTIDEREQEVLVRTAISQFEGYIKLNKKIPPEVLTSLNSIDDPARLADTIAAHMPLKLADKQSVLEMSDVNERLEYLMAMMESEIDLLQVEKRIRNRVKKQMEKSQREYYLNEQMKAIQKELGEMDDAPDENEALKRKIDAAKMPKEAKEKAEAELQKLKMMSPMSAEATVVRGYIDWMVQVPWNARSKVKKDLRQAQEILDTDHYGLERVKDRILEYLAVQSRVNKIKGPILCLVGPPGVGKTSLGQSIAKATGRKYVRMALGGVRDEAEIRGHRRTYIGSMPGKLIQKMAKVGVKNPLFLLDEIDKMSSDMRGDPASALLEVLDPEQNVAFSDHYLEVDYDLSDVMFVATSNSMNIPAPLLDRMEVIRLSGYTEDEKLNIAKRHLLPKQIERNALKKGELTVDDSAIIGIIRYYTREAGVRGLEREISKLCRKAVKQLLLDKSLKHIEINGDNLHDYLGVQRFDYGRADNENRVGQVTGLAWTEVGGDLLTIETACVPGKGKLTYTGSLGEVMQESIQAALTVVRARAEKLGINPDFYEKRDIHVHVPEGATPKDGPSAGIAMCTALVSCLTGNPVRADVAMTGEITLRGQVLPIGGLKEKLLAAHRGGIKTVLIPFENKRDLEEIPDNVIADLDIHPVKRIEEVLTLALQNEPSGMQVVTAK
Rin1-Abl confirm = confirmation of inhibitors of human Rin1-Abl interaction; TR-FRET Rin1-Abl binding, purified proteins; 49% of 1,300 active; shares compounds with Rin1 Abl inh; inhibition, % at 7.35 µM; AID 602124; in the data active = inhibition above about 6.5%
GFP quench-1 = GFP fluorescence interference artifact; inhibitors/quenchers counterscreen; AID 602125; inhibition, % at 6.75 µM; shares compounds with Rin1 Abl inh; 8.5% of 1,300 active; in the data active = inhibition above about 6.5%;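 note: ABL1-eGFP fusion protein alone without its partner RIN1-SBP; 0% = protein with vehicle and 100% = wells lacking protein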
GFP quench DR = counter-screen for Rin1-Abl inhibitors: GFP quenchers, dose response; 230 tested, under 10 active; shares compounds with Rin1 Abl inh; GFP fluorescence interference/quenching counterscreen; IC50, µM;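 note: ABL1-eGFP fusion protein alone without its RIN1 binding partner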
GFP quench-2 = counter-screen for Rin1-Abl interaction inhibitors: GFP fluorescence quenching. shares compounds with Rin1 Abl inh. GFP fluorescence quenching counterscreen, biochemical. IC50, µM. 25 tested, under 10 active
Numbers without * were called inactive. Unless noted, the rule behind the calls is not given here.

Results for O=C(O)c1ccc(CNCc2ccc(F)cc2)cc1 ?
Rin1 Abl inh: 4; IDE cell activ: 6; IDE cell inh: 7; PKA-R2B act: -3; PKA-R1A act: -8; eLon inh: -2

How did Cc1[nH][nH]c(=O)c1C(c1c(C)[nH][nH]c1=O)c1cn(Cc2ccc(Cl)c(Cl)c2)c2ccccc12 do in these assays?
Rin1 Abl inh: 14*; IDE cell activ: 0; IDE cell inh: 6; PKA-R2B act: 2; PKA-R1A act: 4; eLon inh: 5; Rin1-Abl confirm: 0; GFP quench-1: 3

Results for Cc1cccc(C(=O)N2CCCC(CCC(=O)N3CCN(c4ccccn4)CC3)C2)c1 (stereo unspecified) ?
Rin1 Abl inh: 8.8*; IDE cell activ: 3; IDE cell inh: -1; PKA-R2B act: -14; PKA-R1A act: -3; eLon inh: 0; Rin1-Abl confirm: 5; GFP quench-1: -1

How did CCOC(=O)CC1C(=O)NCCN1S(=O)(=O)c1ccc(NC(C)=O)cc1 (stereo unspecified) do in these assays?
Rin1 Abl inh: 3; IDE cell activ: 6; IDE cell inh: -3; PKA-R2B act: -9; PKA-R1A act: 11; eLon inh: 11

What do the screens show for `COc1ccc(NC(=O)CSc2nc(N)cc(=O)[nH]2)cc1S(=O)(=O)N1CCCCC1`?
Rin1 Abl inh: 11*; IDE cell activ: -4; PKA-R2B act: -3; PKA-R1A act: -2; eLon inh: 12; Rin1-Abl confirm: 7.7*; GFP quench-1: 0

What do the screens show for `CCN1C(=O)/C(=C\N2CCN(C(=O)c3ccco3)CC2)SC1=S`?
Rin1 Abl inh: -4; IDE cell activ: 4; IDE cell inh: -3; PKA-R2B act: 0; PKA-R1A act: 4; eLon inh: 5

Results for C#CCOCCOCCOCCNc1nc(N2CCN(C(=O)C([C@@H](C)O)n3cc([C@@H](N)CCCCN)nn3)CC2)nc(N2CCN(C(=O)[C@H](CC(N)=O)n3cc(C(N)[C@@H](C)CC)nn3)CC2)n1 (stereo partly specified) ?
Rin1 Abl inh: -2; IDE cell activ: 0; IDE cell inh: 4; PKA-R2B act: 4; PKA-R1A act: -4; eLon inh: 1

Results for Cc1ccc(S(=O)(=O)N2CCCC2CNC(=O)C(=O)NCc2ccc3c(c2)OCO3)cc1 (stereo unspecified) ?
Rin1 Abl inh: 10*; PKA-R2B act: 1; PKA-R1A act: 1; eLon inh: -9; Rin1-Abl confirm: 6; GFP quench-1: 0

What do the screens show for `COCC(=O)OC1CCn2c1nc1c2C(=O)C(C)=C(NC(C)=O)C1=O` (stereo unspecified)?
Rin1 Abl inh: 18*; IDE cell activ: 4; PKA-R2B act: 7; PKA-R1A act: -4; eLon inh: -2; Rin1-Abl confirm: 16*; GFP quench-1: 1

How did CN(CCc1ccccc1)C(=O)c1ccc(NC(=O)Cc2ccc(NC(=O)C3CCN(C(=O)C4CCCC4)CC3)cc2)cc1 do in these assays?
Rin1 Abl inh: 60*; IDE cell activ: 1; PKA-R2B act: 10; PKA-R1A act: 2; eLon inh: -7; Rin1-Abl confirm: 68*; GFP quench-1: 1; GFP quench DR: >67; GFP quench-2: >68

What do the screens show for `Cc1c(Nc2ccc3nonc3c2[N+](=O)[O-])c(=O)n(-c2ccccc2)n1C`?
Rin1 Abl inh: -7; IDE cell activ: 0; IDE cell inh: 3; PKA-R2B act: 10; PKA-R1A act: 5; eLon inh: -14

Results for COc1ccc(C2C(C(=O)N3CCN(c4ccccn4)CC3)CCC(=O)N2c2ccc(OC)cc2)cc1 (stereo unspecified) ?
Rin1 Abl inh: 7.5*; IDE cell activ: 2; IDE cell inh: -1; PKA-R2B act: -13; PKA-R1A act: -8; eLon inh: 3; Rin1-Abl confirm: 4; GFP quench-1: -3

What do the screens show for `O=C(C[C@H]1C/C=C\C[C@@H](Cc2ccc(F)cc2)C(=O)OC[C@H]2CCCN2C1=O)N[C@H](CO)Cc1ccccc1`?
Rin1 Abl inh: 1; IDE cell activ: 5; IDE cell inh: 2; PKA-R2B act: -9; PKA-R1A act: -3; eLon inh: 4

Results for Cc1cc(C)nc(NC(=O)c2c(Cl)cccc2Cl)n1 ?
Rin1 Abl inh: 4.4*; IDE cell activ: 6; IDE cell inh: 2; PKA-R2B act: -2; PKA-R1A act: -4; eLon inh: 1; Rin1-Abl confirm: 2; GFP quench-1: 3

How did CN(C)c1nc(Oc2ccc(=O)[nH]n2)nc(N2CCCCC2)n1 do in these assays?
Rin1 Abl inh: 4; IDE cell activ: 1; IDE cell inh: 3; PKA-R2B act: 6; PKA-R1A act: 3; eLon inh: 5

What do the screens show for `C=CCN(c1ccccc1OC)S(=O)(=O)c1cccc(C(=O)NCc2ccco2)c1`?
Rin1 Abl inh: 2; IDE cell activ: 2; IDE cell inh: -7; PKA-R2B act: -4; PKA-R1A act: -5; eLon inh: -7

How did CN(/N=C/c1ccc(O)cc1O)c1nc(-c2ccccc2)cc(-c2ccccc2)n1 do in these assays?
Rin1 Abl inh: -2; IDE cell activ: 0; IDE cell inh: -3; PKA-R2B act: 3; PKA-R1A act: -3; eLon inh: 6

What do the screens show for `COc1ccc(/C=N/NC(=O)COc2ccc(Cl)cc2Cl)cc1Cn1nc(C)cc1C`?
Rin1 Abl inh: 9.4*; IDE cell activ: 3; IDE cell inh: -1; PKA-R2B act: 12; PKA-R1A act: -5; eLon inh: 0; Rin1-Abl confirm: 1; GFP quench-1: 1

How did Cc1nc(CN2CCC(c3ccccc3)CC2)cc(=O)[nH]1 do in these assays?
Rin1 Abl inh: 2; IDE cell inh: 1; eLon inh: 5

How did COc1ccc(S(=O)(=O)N2CCCC2CNC(=O)C(=O)NCc2ccc3c(c2)OCO3)cc1 (stereo unspecified) do in these assays?
Rin1 Abl inh: 5; IDE cell activ: 3; IDE cell inh: -10; PKA-R2B act: 2; PKA-R1A act: 3; eLon inh: -2

What do the screens show for `Cc1occc1C(=O)N1CCCC(N2CCN(c3ccccc3F)CC2)C1` (stereo unspecified)?
Rin1 Abl inh: 11*; IDE cell activ: 2; IDE cell inh: -4; PKA-R2B act: 9; PKA-R1A act: -4; eLon inh: 4; Rin1-Abl confirm: -1; GFP quench-1: 0
